From PubChem BioAssay (NCATS) come the findings set out here.

Molecules are shown by their SMILES. A number with no mark means an inactive call. Records with an inconclusive call do not appear. The source made the active and inactive calls. Unless noted, how the calls were made is not given here.

Assay [1] can be described thus: Cellular Toxicity (caspase-3) HUV-EC-C (AID 656; active means well fitted curve in the direction sought with a large enough effect; an effect the other way counts as inactive or inconclusive). The following applies: HUV-EC-C cells, caspase-3 activation (apoptosis), vehicle = 0, 100 µM tamoxifen = 100%; series mostly up to 92.2 µM. In a few lines: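 Luminescent Caspase-Glo 3/7 readout after 16 h, 37 °C compound exposure of HUV-EC-C endothelial cells, 1000 per well, complete medium. AC50 derived by Hill fitting, with DMSO as baseline and 100 uM tamoxifen as full activation.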

Assay [2] in a line: Cellular Toxicity (caspase-3) MRC-5 (AID 659; active means well fitted curve in the direction sought with a large enough effect; an effect the other way counts as inactive or inconclusive). The following applies: MRC-5 cells, luminescence, normalized: DMSO 0%, 10 µM staurosporine 100%; series mostly up to 91.7 µM. In outline: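 Luminescent Caspase-Glo 3/7 read-out (1 h, room temperature) after a 16 h, 37 °C compound exposure of MRC-5 lung fibroblasts at 1500 cells/well. Concentration-response AC50 from Hill equation; 0% DMSO, 100% 10 uM staurosporine.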

A short description of assay [3]: Cellular Toxicity (caspase-3) Mesangial (AID 660; active means well fitted curve in the direction sought with a large enough effect; an effect the other way counts as inactive or inconclusive;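 further: combined caspase 3 and 7 activity read by Caspase-Glo luminescence; cells exposed to compound for 16 h before the caspase read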). Particulars: mesangial cells, normalized: DMSO 0%, 100 µM tamoxifen 100%; series mostly up to 91.7 µM. In a few lines:
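AC50 values come from Hill-equation fits of caspase 3/7 activation, measured as Caspase-Glo luminescence in human glomerular mesangial cells exposed to compound for 16 h at 37 °C; 100% set by 100 uM tamoxifen.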

A short description of assay [4]: Cellular Toxicity (caspase-3) SK-N-SH (AID 661; active means well fitted curve in the direction sought with a large enough effect; an effect the other way counts as inactive or inconclusive). Particulars: SK-N-SH caspase-3 activation, qHTS; series mostly up to 91.7 µM. In a few lines:
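Apoptosis readout in SK-N-SH neuroblastoma: Caspase-Glo 3/7 luminescence following 16 hr treatment in complete culture medium. Normalization used DMSO and 10 uM staurosporine controls.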
(In general: In qHTS, concentration-response curves come from the screen itself.)

Assay [5] is described as follows: Cellular Toxicity (caspase-3) Hek293 (AID 664; active means well fitted curve in the direction sought with a large enough effect; an effect the other way counts as inactive or inconclusive;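 further: cells exposed to compound for 16 h at 37 °C before readout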). Particulars: HEK293 caspase-3 activation, DMSO = 0%, 100 µM tamoxifen = 100%; at 92.2 µM (top of the series). In outline: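 Apoptosis readout: Caspase-Glo 3/7 signal in human HEK293 cells following 16-hour compound incubation. Responses scaled between DMSO baseline and 100 uM tamoxifen.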
Assay [6] is described as follows: Cellular Toxicity (caspase-3) NIH 3T3 (AID 666; active means well fitted curve in the direction sought with a large enough effect; an effect the other way counts as inactive or inconclusive;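 further: 0% = DMSO basal and 100% = 100 µM tamoxifen stimulation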). The following applies: NIH 3T3 caspase-3 activation, apoptosis/toxicity; series mostly up to 92.2 µM. In outline:
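Activity: caspase-3/7 induction, NIH 3T3 cells, 16 hr treatment at 37°C, luminescent Caspase-Glo detection; AC50 via Hill equation.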

The nature of assay [7]: MultiTox-Fluor Cytotoxicity Assay - LYMP1-001 - Dead Cells (AID 946; active means well fitted curve in the direction sought with a large enough effect; an effect the other way counts as inactive or inconclusive;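 further: 0% = DMSO and 100% = tetraoctylammonium bromide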). Particulars: LYMP1-001 lymphoblastoid cells, dead-cell protease fluorescence; series mostly up to 92.2 µM. In a few lines: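 In this qHTS, 15 uM tetraoctylammonium bromide defined 100% and DMSO defined basal activity. Lymphoblastoid cells (LYMP1-001, 2500 per well) received compound for 16 hr at 37 C before a fluorogenic dead-cell substrate readout at 485/520 nm.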

Assay [8] can be described thus: Cell Viability - LYMP1-002 - Assay at 16 hr (AID 948; active means well fitted curve in the direction sought with a large enough effect; an effect the other way counts as inactive or inconclusive;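 further: 0% = DMSO alone and full effect = 92 µM tetraoctylammonium bromide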). The following applies: LYMP1-002 lymphoblastoid cell viability; series mostly up to 92.2 µM. In outline: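 ATP luminescence (CellTiter-Glo) was measured after 16 hr compound exposure at 37 C of 2500 lymphoblastoid LYMP1-002 cells per well. Concentration-response curves were fitted with the Hill equation to give AC50.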

Assay [9] can be described thus: MultiTox-Fluor Cytotoxicity Assay - LYMP1-003 - Live Cells (AID 962; active means well fitted curve in the direction sought with a large enough effect; an effect the other way counts as inactive or inconclusive;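 further: 0% = DMSO only and full loss = 92 µM tetraoctylammonium bromide; cytotoxic hits lower the live-cell protease signal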). Particulars: LYMP1-003 lymphoblastoid cells, MultiTox-Fluor live-cell protease fluorescence; series mostly up to 92.2 µM. In outline:
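Human lymphoblastoid line LYMP1-003 in complete culture medium, treated 16 hr with titrated compounds. Viable cells quantified via cell-permeant GF-AFC substrate fluorescence; AC50 derived by Hill fitting.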

A short description of assay [10]: Cell Viability - LYMP2-003 (AID 965; active means well fitted curve in the direction sought with a large enough effect; an effect the other way counts as inactive or inconclusive;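 further: cells exposed to compounds for 24 h before reading; 0% = DMSO only and full effect = 92 µM tetraoctylammonium bromide; nearly all actives have a fitted effect of over 50% in size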). Particulars: LYMP2-003 lymphoblastoid cell viability; series mostly up to 92.2 µM. In outline: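 CellTiter-Glo luminescence quantified ATP loss after 24 h compound treatment of LYMP2-003 lymphoblastoid cells at 37 C. Titration series were fitted with the standard Hill equation to give AC50.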
Assay [11] can be described thus: Cell Viability - LYMP2-026 (AID 989; active means well fitted curve in the direction sought with a large enough effect; an effect the other way counts as inactive or inconclusive; further: on the % scale 0 is the no-effect control and ±100 the full control effect; nearly all actives have a fitted effect of over 50% in size). Particulars: LYMP2-026 lymphoblastoid cell viability, qHTS; series mostly up to 92.2 µM. In a few lines:
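Acute toxicity screen in complete culture medium, with 24 hr compound exposure at 37 C. Viability read as cellular ATP via luciferase reaction, with tetraoctylammonium bromide (6.4pM to 92 uM) as positive control.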

The nature of assay [12]: Cell Viability - LYMP1-002 - Assay at 40 hr (AID 994; active means well fitted curve in the direction sought with a large enough effect; an effect the other way counts as inactive or inconclusive;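 further: 0% = DMSO only and full inhibition = 92 µM tetraoctylammonium bromide; nearly all actives have a fitted effect of over 60% in size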). Particulars: LYMP1-002 lymphoblastoid cell viability; series mostly up to 92.2 µM. In a few lines: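 Concentration-dependent ATP loss after 40 hr treatment at 37 C defined toxicity; AC50 values were obtained by fitting the standard Hill equation.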
The nature of assay [13]: qHTS Assay for Identification of Small Molecule Inducers of Hypoxia Response (AID 2120; active means well fitted curve in the direction sought with a large enough effect in the signal ratio, with a control signal flat, not every such curve was filed as active; the % refers to the signal ratio; further: 0% is about no effect). The following applies: hypoxia response reporter cells, beta-lactamase ratio readout; series mostly up to 104 µM. In outline: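 HRE-bla ME-180, 2500 cells/well, 0.5% dialyzed FBS medium; cpd titration, 17 h 37 degrees C; CCF4 2.5 h RT; Ex 405, Em 460/530 ratio -> %Activity, AC50.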

Assay [14] can be described thus: qHTS assay for environmental chemicals that activate the Aryl hydrocarbon Receptor (AhR) signaling pathway (AID 651777; active means well fitted curve in the direction sought with a large enough effect; an effect the other way counts as inactive or inconclusive; further: % of control where 0% means no effect; nearly all actives have a fitted effect of over 15% in size). The following applies: 1A2-DRE human hepatoma cells, luciferase, 24 h; activation: hits give high values. In a few lines:
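Concentration–response screening used 1,200 1A2-DRE cells per well, 24 hr compound exposure (37 C, 5% CO2), and One-Glo luminescence as the AhR-driven CYP1A2 reporter signal.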

Assay [15] concerns the target Peroxisome proliferator-activated receptor alpha (Homo sapiens) (UniProt Q07869). Kind of assay: qHTS assay for small molecule agonists of the peroxisome proliferator-activated receptor alpha (PPARalpha) signaling pathway (AID 651778; active means well fitted curve in the direction sought with a large enough effect; an effect the other way counts as inactive or inconclusive; further: % of control where 0% means no effect). The following applies: PathHunter PPARalpha complementation, chemiluminescence, 6 h; hits give high values. In a few lines:
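Chemiluminescence from complemented enzyme reported PPARalpha activation in cells after 6 hr of compound treatment at 37 C. The detection reagent was incubated for 60 min at room temperature, and compounds were scored as agonists.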

The nature of assay [16]: qHTS assay for cell viability of the p53RE-bla HCT-116 cell line (AID 743292; active means well fitted curve in the direction sought with a large enough effect; an effect the other way counts as inactive or inconclusive; further: on the % scale 0 is the no-effect control and ±100 the full control effect; nearly all actives have a fitted effect of over 55% in size). Particulars: p53RE-bla HCT-116 viability, ATP luminescence, 16 h; series mostly up to 95 µM. In outline:
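Compound-exposed HCT-116 (p53RE-bla) cells, 4,000 per well, were kept 16 h at 37 C following a 5 h preincubation. Cell number was estimated from total ATP by CellTiter-Glo luminescence read after 30 min at room temperature.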

For assay [17], the system named is HIV-1 nucleocapsid protein NCp7 (binding to TG oligonucleotide). Kind of assay: HIV Nucleocapsid (AID 346).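 Further: potency means the concentration at half of the fitted maximal effect; potency is for inhibitors that block NC binding and lower polarization.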 Particulars: HIV-1 NC / fluorescein-TGTGTGTG probe, fluorescence polarization. In outline:
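10 nM TG4xF probe with 100 nM nucleocapsid protein in high-salt Hepes pH 7.5 (250mM NaCl) containing 1uM ZnCl2 and reducing agents. Compound inhibition of binding was read as fluorescein polarization after 1 hr at room temperature.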
In general terms: In fluorescence polarisation assays a small probe gives low polarisation when free and higher when bound to something large.

Chain of Peroxisome proliferator-activated receptor alpha (Homo sapiens) (Q07869 whole entry, looked up): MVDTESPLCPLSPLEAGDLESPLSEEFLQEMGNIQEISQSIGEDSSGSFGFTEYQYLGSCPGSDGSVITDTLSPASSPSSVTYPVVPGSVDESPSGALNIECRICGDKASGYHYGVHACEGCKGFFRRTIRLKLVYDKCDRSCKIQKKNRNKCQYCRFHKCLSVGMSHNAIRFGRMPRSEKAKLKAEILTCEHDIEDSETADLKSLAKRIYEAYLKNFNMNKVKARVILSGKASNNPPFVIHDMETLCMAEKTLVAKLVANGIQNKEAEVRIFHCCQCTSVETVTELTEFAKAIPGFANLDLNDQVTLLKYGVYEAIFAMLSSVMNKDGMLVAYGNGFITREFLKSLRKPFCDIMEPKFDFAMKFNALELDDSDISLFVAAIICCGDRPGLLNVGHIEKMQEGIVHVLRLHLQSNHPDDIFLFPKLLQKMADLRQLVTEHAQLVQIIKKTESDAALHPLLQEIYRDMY

With `Oc1cc(Cl)c(Cl)c(Cl)c1Cl`, the compound was called inactive in assay [1], in assay [2], in assay [3], in [7], in assay [8] and in [9]. The Potency result in [4], in assay [6], in assay [10], in [11], in [12] and in assay [13] was “inactive” each time. For the same compound, in assay [16], the Potency result was “inactive”. The caspase-3 activation in assay [5] is 8.07%. Moreover, the activation in [14] is 4.37%. In addition, the max response in assay [15] is 0.278%.
On to `CNc1ncncc1-c1ccccc1OC`, for which, in [17], the Potency is above 20 µM.
Turning to `COCC(=O)N1CCC2(CCCN(Cc3cc(C(F)(F)F)cc(C(F)(F)F)c3)C2)CC1`, the Potency in [17] is above 20 µM.
In the case of `COc1ccc(Oc2ncc3nc(-c4ccc(Cl)cc4)c(=O)n(C)c3n2)cc1`, the Potency in assay [17] is above 20 µM.
Regarding `CS(=O)(=O)Nc1cccc(-c2nc(NCc3ccccc3)c3ccccc3n2)c1`, the Potency in assay [17] was above 20 µM.
With `Cn1c(=O)c(-c2cccc(F)c2)nc2cncnc21`, the Potency in assay [17] was above 20 µM.
Consider `N#Cc1cccc(-c2cncnc2NCc2ccccc2)c1`, for which the Potency in [17] was above 20 µM.
For `O=C(Oc1ccccc1)N1CCC2(CC1)CN(c1ccncc1)C2`, the Potency in assay [17] is above 20 µM.
As to `CNc1cc(-c2ccccc2C)ncn1`, the Potency in assay [17] is above 20 µM.
For the compound `CC(C)CN1CC2(CCN(C(=O)c3cnccn3)CC2)C1`, the Potency in assay [17] was above 20 µM.
Regarding `COc1ncc2nc(-c3cn(C)c4ccccc34)c(=O)n(CCC#N)c2n1`, the Potency in assay [17] is above 20 µM.
Still for that read-out and setting: the value for `COc1ccc2[nH]cc(CCNc3cc(-c4c(C)noc4C)ncn3)c2c1` was above 20 µM; that for `Cc1noc(C)c1-c1cncnc1NCCN1CCOCC1` was above 20 µM; that for `Cc1ccccc1-c1cc(Nc2ccccc2)ncn1` was above 20 µM.
Consider `COCCn1c(=O)c(-c2cn(C)c3ccccc23)nc2cnc(OCc3ccccc3)nc21`, for which the Potency in assay [17] was above 20 µM.
`COCCn1c(=O)c(-c2ccc(Cl)cc2)nc2cnc(OC)nc21`: the Potency in assay [17] was above 20 µM.
For `COc1ccc(Oc2ncc3nc(-c4ccc(OC)cc4)c(=O)n(CCC#N)c3n2)cc1`, in assay [17], the Potency is above 20 µM.
The same measure, in the same setting: the value for `CS(=O)(=O)N1CCC[C@@]2(CCN(Cc3ccc(C#N)cc3)C2)C1` was above 20 µM.
On to `COc1ccc(Oc2ncc3nc(-c4cn(C)c5ccccc45)c(=O)n(C4CC4)c3n2)cc1`, for which the Potency in [17] is above 20 µM.
As to `COCCn1c(=O)c(-c2cccs2)nc2cnc(Nc3ccccc3)nc21`, the Potency in [17] was above 20 µM.
Consider `COc1ccc(-c2nc3cnc(Nc4ccccc4)nc3n(C[C@H]3CCCO3)c2=O)cc1`, for which, in assay [17], the Potency was above 20 µM.
Turning to `FC(F)(F)c1ccccc1-c1ccc2ncnc(NCc3cccs3)c2c1`, the Potency in assay [17] was above 20 µM.
The same measure, in the same setting: in the case of `c1csc(CNc2ncnc3ccc(-c4ccc5c(c4)OCO5)cc23)c1` it was above 20 µM; in that of `COc1ccccc1CNc1cc(-c2ccccc2Cl)ncn1`, above 20 µM; in that of `O=c1c(-c2ccccc2)nc2cnc(Nc3ccccc3)nc2n1C[C@H]1CCCO1`, above 20 µM.
With `COc1ccc(C(=O)N2CCC[C@@]3(CCN(C(=O)NC(C)C)C3)C2)cc1`, the Potency in assay [17] was above 20 µM.
With `CC(=O)N1CCC2(CCCN(c3ncccn3)C2)CC1`, in [17], the Potency was above 20 µM.
For the compound `CN(C)c1ncnc2ccc(-c3cccc(NS(C)(=O)=O)c3)cc12`, in assay [17], the Potency was above 20 µM.
Consider `CN(C)c1ccc(-c2cncnc2Nc2ccccc2)cc1`, for which, in [17], the Potency is above 20 µM.
Same read-out and setting: the value for `COc1cccc(-c2nccc(NCc3cccnc3)n2)c1` was above 20 µM; that for `O=C(c1cnccn1)N1CCC[C@@]2(CCN(c3ccncc3)C2)C1` was above 20 µM.
As to `Cc1nc2cnc(N3CCNCC3)nc2n(CCc2ccccc2)c1=O`, the Potency in [17] is above 4 µM.
`N#Cc1cccc(NC(=O)N2CC[C@@]3(CCCN(C(=O)c4cccc(F)c4)C3)C2)c1`: the Potency in assay [17] is above 20 µM.
The same measure, in the same setting: the value for `COc1ccc(-c2nc3cnc(N4CCN(C)CC4)nc3n(Cc3cccc(OC)c3)c2=O)cc1` was above 20 µM; that for `CN(C)c1ncnc2ccc(-c3cccnc3)cc12` was above 20 µM.
On to `Cn1c(=O)c(CCc2ccccc2)nc2cnc(Oc3ccccc3)nc21`, for which the Potency in assay [17] is above 20 µM.
For the compound `COc1ncc2nc(CCc3ccccc3)c(=O)n(C)c2n1`, the Potency in assay [17] was above 20 µM.
The same measure, in the same setting: in the case of `Cc1noc(C)c1-c1nccc(N2CCOCC2)n1` it was above 20 µM; in that of `COc1ccccc1CN1CCC2(CC1)CCN(C(=O)c1cc(C(F)(F)F)cc(C(F)(F)F)c1)CC2`, above 20 µM; in that of `COc1ccccc1CCn1c(=O)c(-c2cn(C)c3ccccc23)nc2cncnc21`, above 4 µM.
In the case of `COc1ccc(C(=O)N2CCC3(CCN(Cc4nccs4)CC3)CC2)cc1`, in assay [17], the Potency is above 20 µM.
Still for that read-out and setting: in the case of `CN1CCN(c2ncnc3ccc(-c4cccnc4)cc23)CC1` it was above 20 µM.
